# Several values for one entry are separate records, joined by “and”; a condition that tells them apart may be missing. Identical values can stand only once. A number with no mark means an inactive call. Inconclusive results are not listed. A call without a number means that no potency is given here. Activity calls are given as the source filed them. Unless noted, calls come from the whole dose curve; as a rule, active = well fitted curve in the direction sought with a large enough effect; inconclusive = small, poorly fitted or top-dose-only effect, or another doubt; inactive = no such curve, though single readings can be large; an effect the other way counts as inactive or inconclusive.
# Experiments:
# [1] = target: 3',5'-cyclic-AMP phosphodiesterase 4B (Homo sapiens) (UniProt Q07343); assay: qHTS Assay for Inhibitors of PDE-IV (AID 607; active = well fitted activation curve with a large enough effect in the main read-out, with a control signal flat, not every such curve was filed as active; note: potency is the fitted concentration of half-maximal effect)
# Chain of 3',5'-cyclic-AMP phosphodiesterase 4B (Homo sapiens) (Q07343 whole entry, looked up): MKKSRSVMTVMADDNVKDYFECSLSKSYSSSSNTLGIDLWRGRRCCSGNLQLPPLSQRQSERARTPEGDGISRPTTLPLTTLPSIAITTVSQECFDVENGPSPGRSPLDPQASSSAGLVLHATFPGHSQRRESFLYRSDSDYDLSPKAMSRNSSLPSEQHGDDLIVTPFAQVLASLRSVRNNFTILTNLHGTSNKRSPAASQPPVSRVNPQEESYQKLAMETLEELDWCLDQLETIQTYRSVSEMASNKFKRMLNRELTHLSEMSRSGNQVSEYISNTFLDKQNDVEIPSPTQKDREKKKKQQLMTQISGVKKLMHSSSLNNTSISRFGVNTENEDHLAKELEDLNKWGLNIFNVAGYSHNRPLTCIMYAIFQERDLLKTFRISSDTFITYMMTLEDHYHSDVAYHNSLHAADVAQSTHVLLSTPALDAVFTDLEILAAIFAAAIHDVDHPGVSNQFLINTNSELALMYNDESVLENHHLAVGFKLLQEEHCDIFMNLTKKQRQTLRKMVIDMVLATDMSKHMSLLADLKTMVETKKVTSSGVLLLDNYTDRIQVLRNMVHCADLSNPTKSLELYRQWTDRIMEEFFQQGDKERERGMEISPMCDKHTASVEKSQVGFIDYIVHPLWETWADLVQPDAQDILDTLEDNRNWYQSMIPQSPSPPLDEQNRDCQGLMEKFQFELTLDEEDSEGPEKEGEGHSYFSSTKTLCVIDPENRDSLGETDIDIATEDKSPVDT
# Outline: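 Live HEK293 cells with a modified cyclic nucleotide-gated (CNG) channel report intracellular cAMP via membrane-potential dye fluorescence (ex 535/em 590 nm). Endogenous PDE-IV was targeted. Compounds were tested at up to 22.9 uM final; RO 20-1724 100 uM served as control.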
# [2] = target: Guanine nucleotide-binding protein G(i) subunit alpha-1 (Homo sapiens) (UniProt P63096); assay: qHTS Assay for Inhibitors of RGS12 GoLoco Motif Activity (Green Fluorophore) (AID 879);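 note: negative values mean loss of peptide binding seen as reduced polarization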
# Chain of Guanine nucleotide-binding protein G(i) subunit alpha-1 (Homo sapiens) (P63096 whole entry, looked up): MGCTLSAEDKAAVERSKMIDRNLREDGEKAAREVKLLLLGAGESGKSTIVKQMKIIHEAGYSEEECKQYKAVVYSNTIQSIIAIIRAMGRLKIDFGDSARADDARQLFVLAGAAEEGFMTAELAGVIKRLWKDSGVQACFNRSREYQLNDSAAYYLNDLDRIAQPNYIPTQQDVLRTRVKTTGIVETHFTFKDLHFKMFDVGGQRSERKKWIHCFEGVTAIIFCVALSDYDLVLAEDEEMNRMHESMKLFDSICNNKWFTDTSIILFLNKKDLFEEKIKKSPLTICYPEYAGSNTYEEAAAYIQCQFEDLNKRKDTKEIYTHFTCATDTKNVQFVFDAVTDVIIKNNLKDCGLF
# Outline: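 A drop in FITC polarization marked displacement of the FITC-tagged RGS12 GoLoco peptide (10 nM) from Gαi1 (50 nM). Compounds were incubated 10 min at room temperature in Tris pH 7.5 buffer containing 150 mM NaCl, 0.1 mM GDP and 0.05% NP40; unlabeled peptide titration served as control.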
# [3] = target: Cytochrome P450 3A4 (Homo sapiens) (UniProt P08684); assay: qHTS Assay for Activators of Cytochrome P450 3A4 (AID 885); note: nearly all actives have a fitted effect of over 65% in size
# Chain of Cytochrome P450 3A4 (Homo sapiens) (P08684 whole entry, looked up): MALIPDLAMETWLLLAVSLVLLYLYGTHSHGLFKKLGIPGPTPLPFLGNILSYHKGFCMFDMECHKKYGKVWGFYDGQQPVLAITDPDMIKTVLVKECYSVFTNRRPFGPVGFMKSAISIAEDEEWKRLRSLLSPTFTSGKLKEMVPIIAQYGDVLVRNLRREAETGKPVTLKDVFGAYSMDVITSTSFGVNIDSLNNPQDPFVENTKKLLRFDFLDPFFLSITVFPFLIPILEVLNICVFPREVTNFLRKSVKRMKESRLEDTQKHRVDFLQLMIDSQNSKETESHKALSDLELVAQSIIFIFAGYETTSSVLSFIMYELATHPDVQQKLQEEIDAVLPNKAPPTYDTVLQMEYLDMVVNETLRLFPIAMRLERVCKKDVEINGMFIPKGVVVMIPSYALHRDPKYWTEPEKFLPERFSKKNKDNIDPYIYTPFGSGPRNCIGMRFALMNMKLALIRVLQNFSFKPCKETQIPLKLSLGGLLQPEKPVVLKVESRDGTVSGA
# Outline: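 Using 20nM recombinant human CYP3A4 in potassium phosphate (200mM), substrate Luciferin-PPXE at 25uM, luminescent luciferin detection followed a 60-min RT NADPH reaction; data scaled to 57 uM ketoconazole.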
# [4] = target: Cytochrome P450 3A4 (Homo sapiens) (UniProt P08684); assay: qHTS Assay for Inhibitors and Substrates of Cytochrome P450 3A4 (AID 884); note: nearly all actives have a fitted effect of over 50% in size; note: potency is the fitted concentration of half-maximal effect
# Outline: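 Luminescent readout of luciferin produced by CYP3A4 (20 nM) dealkylation of Luciferin-PPXE, 25 uM (its KM). NADPH-driven reaction ran 60 min at RT after 10 min compound preincubation; data scaled to 57 uM ketoconazole as 100% inhibition.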
# [5] = target: Cytochrome P450 2C19 (Homo sapiens) (UniProt P33261); assay: qHTS Assay for Inhibitors and Substrates of Cytochrome P450 2C19 (AID 899); note: nearly all actives have a fitted effect of over 60% in size; note: potency is the fitted concentration of half-maximal effect
# Chain of Cytochrome P450 2C19 (Homo sapiens) (P33261 whole entry, looked up): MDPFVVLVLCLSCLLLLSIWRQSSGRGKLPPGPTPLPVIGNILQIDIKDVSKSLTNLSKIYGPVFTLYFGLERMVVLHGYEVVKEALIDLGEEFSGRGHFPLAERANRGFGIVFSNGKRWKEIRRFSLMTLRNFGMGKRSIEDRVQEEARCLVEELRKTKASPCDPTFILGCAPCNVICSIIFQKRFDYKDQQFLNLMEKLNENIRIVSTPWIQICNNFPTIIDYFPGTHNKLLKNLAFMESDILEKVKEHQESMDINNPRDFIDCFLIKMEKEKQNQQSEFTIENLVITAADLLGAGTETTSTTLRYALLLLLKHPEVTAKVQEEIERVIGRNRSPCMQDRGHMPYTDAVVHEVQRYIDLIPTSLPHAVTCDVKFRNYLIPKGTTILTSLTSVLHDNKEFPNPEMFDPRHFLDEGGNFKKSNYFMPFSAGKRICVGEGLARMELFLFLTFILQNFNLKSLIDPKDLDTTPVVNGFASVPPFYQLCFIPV
# Outline: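 5nM enzyme + 10uM Luciferin-H EGE (=KM), 50mM KPO4; cpd pin-transferred, 10 min 37C; NADPH regen, 60 min 37C; stopped w/ luciferin detection reagent, 20 min; luminescence. Normalized to 57uM ketoconazole (AC100).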
# [6] = target: Cytochrome P450 2C9 (Homo sapiens) (UniProt P11712); assay: qHTS Assay for Inhibitors and Substrates of Cytochrome P450 2C9 (AID 883); note: nearly all actives have a fitted effect of over 60% in size; note: potency is the fitted concentration of half-maximal effect
# Chain of Cytochrome P450 2C9 (Homo sapiens) (P11712 whole entry, looked up): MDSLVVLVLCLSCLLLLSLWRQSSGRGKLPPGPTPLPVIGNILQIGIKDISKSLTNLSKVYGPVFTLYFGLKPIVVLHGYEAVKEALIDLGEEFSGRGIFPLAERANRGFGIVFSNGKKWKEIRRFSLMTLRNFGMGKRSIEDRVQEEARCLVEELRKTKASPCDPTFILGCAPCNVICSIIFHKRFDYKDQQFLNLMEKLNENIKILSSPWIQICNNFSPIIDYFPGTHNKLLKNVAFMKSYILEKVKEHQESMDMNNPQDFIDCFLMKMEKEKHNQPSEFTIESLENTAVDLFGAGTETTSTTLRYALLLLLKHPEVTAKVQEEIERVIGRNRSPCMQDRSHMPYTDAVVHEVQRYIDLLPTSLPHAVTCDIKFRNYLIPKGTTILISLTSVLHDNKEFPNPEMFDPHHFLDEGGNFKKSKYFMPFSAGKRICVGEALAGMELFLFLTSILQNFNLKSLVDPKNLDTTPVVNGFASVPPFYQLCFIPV
# Outline: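 Inhibition of CYP2C9 is scored as loss of luminescence, with 57uM sulphaphenazole defining 100% inhibition. Substrate Luciferin-H is used at 100uM, equal to its KM; enzyme at 10nM in 25mM KPO4, 60 min at 37C with NADPH regeneration.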
# [7] = target: Cytochrome P450 2D6 (Homo sapiens) (UniProt P10635); assay: qHTS Assay for Inhibitors and Substrates of Cytochrome P450 2D6 (AID 891); note: nearly all actives have a fitted effect of over 60% in size; note: potency is the fitted concentration of half-maximal effect
# Chain of Cytochrome P450 2D6 (Homo sapiens) (P10635 whole entry, looked up): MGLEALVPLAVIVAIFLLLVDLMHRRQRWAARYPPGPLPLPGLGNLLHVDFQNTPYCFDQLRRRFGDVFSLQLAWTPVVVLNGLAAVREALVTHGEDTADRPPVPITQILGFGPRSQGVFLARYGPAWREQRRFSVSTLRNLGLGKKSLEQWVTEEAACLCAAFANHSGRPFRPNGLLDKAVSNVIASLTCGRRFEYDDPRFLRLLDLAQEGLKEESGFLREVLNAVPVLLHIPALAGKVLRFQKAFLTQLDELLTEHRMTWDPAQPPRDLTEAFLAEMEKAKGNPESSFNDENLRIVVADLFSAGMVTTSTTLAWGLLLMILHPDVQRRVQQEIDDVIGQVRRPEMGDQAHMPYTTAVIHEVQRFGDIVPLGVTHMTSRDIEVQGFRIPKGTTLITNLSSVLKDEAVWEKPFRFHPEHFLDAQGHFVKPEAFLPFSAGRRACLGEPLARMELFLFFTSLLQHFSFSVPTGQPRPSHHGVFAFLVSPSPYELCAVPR
# Outline: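 Luminescent read-out of luciferin formed by 5 nM human CYP2D6 demethylating 30 uM Luciferin-ME EGE (Km level) over 60 min at room temperature after NADPH regeneration addition. Data normalized to full inhibition by 1.43 uM quinidine.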
compound,measurement,setting,value
CN1CCC(c2c[nH]c3ccc(O)cc23)CC1,Potency,[1],inactive
same,Potency,[2],inactive
same,outcome,[3],inactive
Cc1sc2ccccc2c1CC1=NCCN1,Potency,[1],inactive
same,Potency,[2],inactive
Nc1ccc(CCN2CCN(c3cccc(C(F)(F)F)c3)CC2)cc1,Potency,[1],inactive
same,Potency,[2],inactive
same,Potency,[4],7.94 µM (active)
same,outcome,[3],inactive
same,Potency,[5],7.94 µM (active)
NCCCP(=O)(O)O,Potency,[1],inactive
same,Potency,[2],inactive
same,outcome,[3],inactive
CCN(CCCl)Cc1ccccc1Br,Potency,[1],inactive
same,Potency,[2],inactive
CCCN(CCC)CCc1c[nH]c2ccc(C(N)=O)cc12,Potency,[1],inactive
same,Potency,[2],inactive
same,Potency,[6],inactive
N#CCCN,Potency,[1],inactive
same,Potency,[2],inactive
C[C@@H]1[C@@H]2Cc3ccc(O)cc3[C@@]1(C)CCN2CC1CC1,Potency,[1],inactive
same,Potency,[2],inactive
N#CC(C#N)=Cc1cc(O)c(O)c(O)c1,Potency,[1],inactive
same,Potency,[2],inactive
same,outcome,[3],inactive
c1ccc2c(N3CCNCC3)cccc2c1,Potency,[1],inactive
same,Potency,[2],inactive
c1ccc2cc(CC3=NCCN3)ccc2c1,Potency,[1],inactive
same,Potency,[2],inactive
CN1CCc2cccc(Cl)c2CC1,Potency,[1],inactive
same,Potency,[2],inactive
C[N+](C)(C)CCOC(=O)CBr,Potency,[1],inactive
same,Potency,[2],inactive
NC(N)=NOCC[C@H](N)C(=O)O,Potency,[1],inactive
same,Potency,[2],inactive
C[C@@H]1O[C@H](C[N+](C)(C)C)CS1,Potency,[1],1.26 µM (active)
same,Potency,[2],inactive
OCc1cnc[nH]1,Potency,[1],inactive
same,Potency,[2],inactive
NCCc1ccc(S(=O)(=O)F)cc1,Potency,[1],inactive
same,Potency,[2],inactive
COc1ccc2[nH]c3c(c2c1)CCNC3,Potency,[1],inactive
same,Potency,[2],inactive
O=[N+]([O-])c1cc(O)c(O)c([N+](=O)[O-])c1,Potency,[1],inactive
same,Potency,[2],inactive
same,Potency,[6],10 µM (active) and 794 nM (active)
same,Potency,[7],inactive
same,Potency,[5],inactive
C[N+]1(C)[C@@H]2CC[C@H]1CC(OC(=O)c1c[nH]c3ccccc13)C2 (stereo partly drawn),Potency,[1],inactive
same,Potency,[2],inactive
same,Potency,[4],7.94 µM (active)
same,outcome,[3],inactive
C[C@H](N)CN1CCc2ccc(Br)cc21,Potency,[1],inactive
same,Potency,[2],inactive
NNC(=O)c1ccc(O)cc1,Potency,[1],inactive
same,Potency,[2],inactive
same,Potency,[4],5.01 µM (active)
same,outcome,[3],inactive
CCCN(CCC)CCc1ccc(O)c(O)c1,Potency,[1],inactive
same,Potency,[2],inactive
Cc1c2ccncc2c(C)c2c1[nH]c1ccccc12,Potency,[1],inactive
same,Potency,[2],inactive
same,Potency,[4],158 nM (active) and 398 nM (active)
same,outcome,[3],inactive
same,Potency,[7],31.6 µM (active) and 6.31 µM (active)
same,Potency,[5],6.31 µM (active) and 3.16 µM (active)
O=P(O)(O)C(Cl)(Cl)P(=O)(O)O,Potency,[1],inactive
same,Potency,[2],inactive
same,Potency,[5],inactive
CCCN(CCC)[C@@H]1CCc2cccc(O)c2C1,Potency,[1],inactive
same,Potency,[2],inactive
same,Potency,[7],3.16 µM (active) and 794 nM (active)
CNC(=O)OCC[N+](C)(C)C,Potency,[2],inactive
same,Potency,[7],inactive
NC(=O)c1cc(N2CC2)c([N+](=O)[O-])cc1[N+](=O)[O-],Potency,[1],inactive
same,Potency,[2],inactive
same,outcome,[3],inactive
CC(N)Cc1ccc(O)cc1 (stereo not drawn),Potency,[4],inactive

# Reference: PubChem BioAssay (NCATS)
